test system: T1, PIP5K2C
T1 construct: gene PIP4K2C
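Note: kd values determined as follow-up on hits from a single-replicate KINOMEscan panel screen.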

Point of comparison: `CCc1nc(-c2cccc(C)c2)c(-c2ccnc(NC(=O)c3ccccc3)c2)s1`, Kd 4100 nM. Against it:
- O=C(c1ccc(-c2cc(-c3c[nH]nc3-c3ccccn3)ccn2)cc1)N1CCCC1 [GW792479] — 200-fold lower, 21 nM
- CNc1nccc(-c2c(-c3ccc(F)cc3)ncn2C2CCN(C)CC2)n1 [SB-222903] — 110-fold lower, 39 nM
- CN1CCC(n2cnc(-c3ccc(F)cc3)c2-c2ccnc(NC3CCNCC3)n2)CC1 [SB-229482] — 19-fold lower, 220 nM
